Screens: PubChem BioAssay, National Center for Advancing Translational Sciences (NCATS)
TRPV1 agonist – activates the human vanilloid receptor TRPV1. actives 0.19% (n = 320,000). AID 540275. TRPV1-expressing cells, Fluo-8 calcium influx, agonist mode. activation, % at 8.33 µM. Q8NER1; in the data active means activation above about 80%; inconclusive means between about 30% and that limit; further: 0% is about no effect
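TRPV1-expressing cells were cultured overnight at 35.5C and loaded with Fluo-8 calcium dye for 40 to 90 min at room temperature. After a 10 s baseline, compound was added and calcium influx was read kinetically for 3 min (ex 480/em 520 nm).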
TRPML1 agonist – activates the human TRPML1 channel; AID 624414; TRPML1-expressing cells, Ca2+ dye fluorescence, FDSS; actives 0.12% (n = 410,000); activation, % (test concentration not listed); in the data active means activation above about 50%; inconclusive means mostly about 30% to 49%; further: 0% is about no effect
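Kinetic FDSS Ca2+ read in Tet-induced TRPML1-DL cells (ABD Ca8 dye plus quencher, 45-90 min RT loading): baseline, then compound, then 110 s agonist window; EC80 agonist 54-4 at 4uM final added afterwards for a 110 s antagonist window.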
TRHR enhancer – allosterically enhances the human TRH receptor; TRHR cells, fluo-8 calcium fluorescence, EC20 TRH enhancement; actives 0.66% (n = 360,000); enhancement, % at 2 µM; in the data active means enhancement above about 30%; further: 0% is about no effect
Target sequence (P34981 whole entry, looked up): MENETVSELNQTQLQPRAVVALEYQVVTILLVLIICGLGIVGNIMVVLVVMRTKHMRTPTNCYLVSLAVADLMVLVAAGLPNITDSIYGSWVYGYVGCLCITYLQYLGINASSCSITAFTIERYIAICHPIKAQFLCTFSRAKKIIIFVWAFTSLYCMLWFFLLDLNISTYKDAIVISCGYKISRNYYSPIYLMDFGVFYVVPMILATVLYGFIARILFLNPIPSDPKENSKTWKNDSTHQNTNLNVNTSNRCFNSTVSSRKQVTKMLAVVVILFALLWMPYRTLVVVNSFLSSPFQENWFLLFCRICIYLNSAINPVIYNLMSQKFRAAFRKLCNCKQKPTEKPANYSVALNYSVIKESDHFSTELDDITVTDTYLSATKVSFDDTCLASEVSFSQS
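TRHR-expressing cells loaded with fluo-8 calcium dye were read kinetically (ex 480/em 530) during compound addition, then stimulated with an EC20 of TRH (10 nM final). Enhancement of the Gq-mediated intracellular calcium response was scored.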
TRPV1 potentiator – potentiators of human vanilloid receptor 1 (TRPV1); actives 0.02% (n = 320,000); Q8NER1; potentiation, % at 8.33 µM; TRPV1-expressing cells, Fluo-8 calcium influx, capsaicin EC20 potentiation; AID 540277; in the data active means potentiation above about 80%; inconclusive means between about 30% and that limit; further: 0% is about no effect
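Fluo-8 calcium influx in TRPV1-expressing cells, kinetic read (ex 480/em 520 nm). Compound added and read 3 min for agonist activity, followed by capsaicin at EC20 final and 2 min further read for enhancement.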
TRPML1 blocker – human mucolipin-1 channel inhibition | TRPML1-inducible cells, Ca2+ dye fluorescence, FDSS; active compounds read low; inhibition of EC80 agonist-evoked calcium signal | activity change, negative = inhibition, % (no concentration beside the values) | actives 0.02% (n = 390,000) | AID 624415; in the data active means activity change below about -50%; inconclusive means between about -30% and that limit;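 further: stimulus is agonist 54-4 at its EC80 concentration; on the % scale 0 is the no-effect control and ±100 the full control effect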
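Calcium fluorescence in TRPML1-DL cells induced overnight with Tet: a 110 s read after compound pin addition, then a 110 s antagonist read after challenge with 54-4 at 4 uM final (EC80).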
TRHR ag – agonists of human TRH receptor; actives 0.18% (n = 360,000); TRHR cells, calcium flux fluo-8, FDSS agonist mode; activation, % at 2 µM; AID 493084; in the data active means activation above about 30%; further: 0% is about no effect
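TRHR-expressing cells, plated overnight in medium with 10% serum, were loaded with fluo-8 calcium dye at room temperature. After a 10 s baseline, library compound was pin-added and calcium release was recorded kinetically (ex 480/em 530) as agonist response.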
Active calls of the source: *; ? = inconclusive; . = no result given. Hits are enriched below; roughly 0.99% of the tested compounds scored in any of these assays.

SMILES	TRPV1 agonist	TRPML1 agonist	TRHR enhancer	TRPV1 potentiator	TRPML1 blocker	TRHR ag
Cc1cccc(C)c1NC(=O)CSc1nc2ccccc2c2nc(CCc3c(C)n[nH]c3C)nn12	.	0	1	.	-4	0
C=Cc1cc2c(s1)c1cnn(Cc3ccccc3F)c(=O)c1n2C	.	.	-2	.	.	-1
COc1ccc(C(=O)c2cn(Cc3ccccc3)c3ccccc3c2=O)cc1OC	.	1	48*	.	-14	0
CC(=O)NC(=O)c1nnn(Cc2ccccc2)c1NC(C)=O	-1	0	34*	1	-2	0
O=[N+]([O-])c1ccc(-n2nnnc2-c2ccccc2)cc1	-3	1	36*	9	11	0
O=C(Nc1ccncc1)Nc1ccc(F)c(Cl)c1	?	1	36*	-18	11	2
CCOc1ccc(/C=C/c2cc[n+](C)c3ccccc23)cc1OCC	.	0	.	.	.	.
CC(C)N(C)Cc1cn(C)nc1-c1ccc(Oc2ccccc2)cc1	3	0	36*	-10	0	0
CCN(CC(=O)NCc1ccc(F)cc1)C(=O)c1ccc(C)o1	-1	-1	32*	3	-7	1
COc1ccc(CCNC(=O)C23CN(Cc4ccccc4)CC2C(c2cccc([N+](=O)[O-])c2)=NO3)cc1 (configuration not stated)	4	0	0	-7	-3	0
COC(=O)[C@@H](NC(=O)N1CCN(C(=O)C2COc3ccccc3O2)CC1)C(C)C (some centres not stated)	-1	1	-9	10	-60*	0
CCOC(=O)[C@H]1[C@H]2COc3ccc(Cl)cc3[C@@H]2N2C(=O)c3ccc(Cl)cc3NC(=O)[C@@]12C	87*	1	-2	0	23	0
NS(=O)(=O)c1cccc(NC(=O)c2cccc(S(=O)(=O)N3CCCCCC3)c2)c1	.	0	.	.	-6	.
CN(C)/[N+]([O-])=N/Oc1ccc([N+](=O)[O-])cc1[N+](=O)[O-]	.	1	.	.	-13	.
CCN(CC)c1ccc(/C=C2\C(=N)N3N=C(CC(=O)N4CCOCC4)SC3=NC2=O)cc1	?	?	-5	-7	-3	34*
COC(=O)[C@H](Cc1ccccc1)N(Cc1ccc(C)cc1)S(C)(=O)=O	.	0	.	.	.	.
COc1ccc(NS(=O)(=O)c2cc(NC(=O)c3cnc(C)cn3)ccc2N2CCCCC2)cc1	90*	0	-2	-3	45	0
O=c1oc2cc(O)ccc2cc1-c1nc2c(s1)CCc1ccccc1-2	83*	83*	-23	-13	-6	199*
COc1cc2c(NC3CCN(C)CC3)nc(N3CCCN(C)CC3)nc2cc1OCCCN1CCCC1	.	0	.	.	.	.
COc1ccc(N(CC(=O)Nc2c(C)n(C)n(-c3ccccc3)c2=O)S(=O)(=O)c2ccc(C)cc2)cc1	-1	2	30*	2	6	-1
CC(C)C[C@@H](CN=[N+]=[N-])N1CCN(C)CCC1=O	-2	-1	31*	-4	-8	0
COc1ccc(-c2[nH]ncc2C(=O)NCc2ccc(F)cc2)cc1	.	2	-2	.	-15	0
O=C(Nc1ccc(C(=O)c2ccccc2)cc1)c1ccccc1	?	0	-6	5	9	1
COc1cccc(CNc2nc3ccccc3c3nc(-c4cccc(C)c4)nn23)c1	.	0	-9	.	-12	1
CCN(CC)S(=O)(=O)c1cc(NC(=O)NCCCl)ccc1C	-4	0	-1	-6	-13	-1
SMILES	TRPV1 agonist	TRPML1 agonist	TRHR enhancer	TRPV1 potentiator	TRPML1 blocker	TRHR ag
CSCc1ccc(C(=O)N2CCCC(Nc3ccc4c(c3)OCCO4)C2)o1 (configuration not stated)	91*	-1	1	-6	-29	0
Cc1c([S+](=O)([O-])N2CCN([S+](=O)([O-])c3c(F)cccc3F)CC2)sc2ccc(Cl)cc12	.	.	1	.	.	1
Cc1ccc(NC(=O)C2=CCN(S(=O)(=O)c3ccc(F)cc3)CC2)c(C)c1	?	1	-9	-14	-19	0
CCN1C(=O)N/C(=C/c2ccc(C)o2)C1=O	-3	0	-1	-3	1	0
N#Cc1nc(Nc2ccc(C(F)(F)F)cc2)nc(NC2CCCC2)n1	.	.	-1	.	.	0
O=c1[nH]cnc2sc3c(c12)CCC3	2	0	33*	1	-8	0
O=c1[nH]c(CN2CCN(c3ccccn3)CC2)nc2c(Br)cc(Br)cc12	?	.	0	-6	.	0
CC(C)CNC(=O)CN1C(=O)NC2(CCCc3ccccc32)C1=O (configuration not stated)	2	7	31*	3	5	-1
Cc1ccccc1OCc1nc2ccc(S(=O)(=O)N3CCOCC3)cc2[nH]1	?	-1	2	-5	5	1
O=[S+]([O-])(c1ccc2c(c1)OCCO2)N1CCN([S+](=O)([O-])c2ccccc2Br)CC1	.	.	-4	.	.	1
CC(C)(C)c1ccc(C(=O)Nc2ccc(C=C(C#N)C#N)cc2)cc1	89*	0	4	-16	14	0
C[C@H](CO)N1C[C@H](C)[C@@H](CN(C)S(=O)(=O)c2cccc(F)c2)OCc2cnnn2CCCC1=O	.	0	.	.	0	.
Cc1cccc(OCC(=O)NCc2ccc3c(c2)CCN3C(=O)c2ccc(Cl)cc2)c1	.	0	-8	.	2	-1
Cc1ccc(C)c(NC(=O)Cn2c(=O)n(Cc3nc(C)no3)c(=O)c3cc4c(cc32)OCO4)c1	.	2	5	.	31	1
N#C/C(=C/c1ccc(-c2ccc(S(N)(=O)=O)cc2)o1)c1nc2ccccc2s1	22	64*	20	-2	3	93*
CC(C)(C)c1ccc(C(=O)Nc2ccc3c(c2)C(=O)NC3=O)cc1	86*	0	4	-11	-5	1
COc1ccc(C(=O)Nc2nnc(C)s2)cc1	.	-1	3	.	-18	-1
CCCCCCC[n+]1ccc(C)c2ccccc21	.	0	.	.	.	.
CCCCC(CC)C(=O)Nc1cc(C(=O)NCCC)ccc1N1CCC2(CC1)CC(c1ccccc1)=NO2 (configuration not stated)	-1	1	38*	-16	20	0
O=C(c1ccccc1Br)N(Cc1ccco1)C1CCS(=O)(=O)C1 (configuration not stated)	.	0	7	.	2	-1
O=C(O)CN1C(=O)NC2(CCCc3ccccc32)C1=O (configuration not stated)	-4	0	2	1	8	1
